For 30 compounds, Potency results are on record in PubChem BioAssay AID1508619 (National Center for Advancing Translational Sciences (NCATS), 2020).

SMILES strings stand for the structures. Records with an inconclusive call do not appear. Where a call stands in place of a potency, no number is given. Calls of active or inactive are those of the source. Calls follow the shape of the dose curve; as a rule, active = well fitted inhibition curve with a large enough effect; inconclusive = small, poorly fitted or top-dose-only effect; inactive = no such curve, though single readings can be large or run the other way.
Potency is read from the fitted curve at half-maximal effect.

The assay can be described thus: Counterscreen qHTS for Identification of Calcium Integrin Binding Protein 1 (CIB1) Competitor. The conditions noted are these: series mostly up to 114 µM. In short, it runs like this: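 Counterscreen FP assay: CIB1-GST 1 uM in 5 mM HEPES pH 7.4, 125 mM NaCl, 5 mM CaCl2, 0.01% Tween20, with compounds up to 114 uM for 15 min, then 100 nM FITC-labelled scrambled peptide, 15 min, polarization read ex 480/em 540.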
On to `O=[N+]([O-])c1ccc(O)c2ncccc12`, for which the Potency result is “inactive”. For `Nc1ccc(O)c([N+](=O)[O-])c1`, the Potency was 63.1 µM (active). To `CCOC(=O)c1c(-c2ccc(C)o2)csc1NC(=O)CSc1nnnn1-c1ccccc1` belongs “inactive”; to `CCc1ccc(C=C2SC(=S)NC2=O)cc1`, “inactive”; to `O=C1CCCC2=C1C(c1ccncc1)N=C(Nc1nc3ccccc3o1)N2` (stereo not given), “inactive”. To `O=C(NNC(=O)c1nc2ccccc2[nH]1)OCc1ccccc1` belongs “inactive”.

As for `O=C(Cc1ccc(Cl)c(Cl)c1)Nc1ccc(S(=O)(=O)Nc2cccc(C(=O)O)c2)cc1`, the Potency result is “inactive”. To `C=CCNc1oc(-c2ccc(-c3ccccc3)cc2)nc1C#N` belongs “inactive”; to `N#Cc1ccc(NS(=O)(=O)c2ccc(NC(=O)Cc3ccc(F)c(Cl)c3)cc2)cc1`, “inactive”; to `O=S(=O)(Nc1nc2ccccc2s1)c1ccc(NCc2ccc(Br)cc2O)cc1`, “inactive”. To `Cc1ccc2nc3sc(C(=O)NCc4ccco4)cc3cc2c1` belongs “inactive”; to `N#Cc1ccc(NS(=O)(=O)c2ccc(NC(=O)Cc3ccc(Cl)c(Cl)c3)cc2)cc1`, “inactive”; to `O=c1c2ccccc2nc2sc(NS(=O)(=O)c3ccc4c(c3)CCC4)nn12`, “inactive”.

As to `Oc1cccc2c(-c3nn[nH]n3)ccnc12`, the Potency result was “inactive”. To `Cn1cc(-c2[nH]c3cc(NC(=O)[C@H](N)C4CCCCC4)cc4c3c2C=NNC4=O)cn1` belongs 79.4 µM (active).

For the compound `CCOc1ccc(CCNC(=O)c2ccc(N3N=C(C)CC3=O)cc2)cc1OCC`, the Potency result is “inactive”. The entry for `NC(=O)c1ccnc2c(O)cccc12` is “inactive”. Consider `Oc1cccc2cc(C3CC3)cnc12`, for which the Potency result was “inactive”. To `N#Cc1cnc(NS(=O)(=O)c2ccc(NC(=O)Cc3ccc(F)c(Cl)c3)cc2)s1` belongs “inactive”. Consider `CCC(=O)NC(c1cccs1)c1cc(Br)c2cccnc2c1O` (stereo not given), for which the Potency result is “inactive”. To `CCCCCCCCOc1ccccc1C(=O)Nc1ccc(C(=O)OCC[N+](C)(CC)CC)cc1` belongs “inactive”; to `O=C1CCC2=C1C1(CCCC1)N=C(Nc1nc3ccccc3o1)N2`, “inactive”; to `NC(=O)c1ncn([C@@H]2O[C@H](CO)[C@@H](O)[C@H]2O)c1O`, “inactive”.

For `Cc1cnc(-c2ccccc2C(C)C)nc1NCc1ccc(-c2ccc(F)nc2)cc1`, the Potency is 44.7 µM (active). To `CC(C)(C)OC(=O)CC(=O)NNC(=O)c1nc2ccccc2[nH]1` belongs “inactive”; to `CN1CCCN(C(=O)c2cccc(-c3ccc(C=C4C(=O)Nc5ccc(Cl)cc54)o3)c2)CC1`, 35.5 µM (active); to `COc1ccc(CC(=O)Nc2ccc(S(=O)(=O)Nc3cc(C)on3)cc2)cc1C`, “inactive”. Consider `C/C(=C\c1ccc2c(c1)OCO2)C1Nc2cccc3cccc(c23)N1`, for which the Potency is 12.6 µM (active). In the case of `O=S(=O)(Nc1nccs1)c1ccc(NCc2cc(Cl)ccc2O)cc1`, the Potency result is “inactive”.

On to `O=c1[nH]nc(Sc2ncc([N+](=O)[O-])s2)n1-c1ccc2c(c1)OCCO2`, for which the Potency entry was “inactive”.
